Screening data: PubChem BioAssay, several laboratories
14-3-3 Bad PPI = inhibitors of 14-3-3 zeta/Bad binding, primary screen, biochemical, TR-FRET, bovine 14-3-3 zeta | TR-FRET 14-3-3zeta/Dy647-pBad peptide displacement, 1 h | inhibition, % at 21.7 µM | actives 0.71% (n = 220,000) | AID 781, 2007;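 active means inhibition above about 70%, limit read from the data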
Target sequence (P63103 whole entry, looked up): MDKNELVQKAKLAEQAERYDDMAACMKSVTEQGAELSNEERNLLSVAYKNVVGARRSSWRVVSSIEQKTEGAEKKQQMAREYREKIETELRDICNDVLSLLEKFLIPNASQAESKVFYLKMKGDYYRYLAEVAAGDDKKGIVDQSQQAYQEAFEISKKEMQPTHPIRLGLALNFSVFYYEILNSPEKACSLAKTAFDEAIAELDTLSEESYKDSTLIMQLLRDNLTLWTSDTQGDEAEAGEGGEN
eIF4E-4G inh = eIF4E–eIF4G protein interaction inhibitors, primary screen, biochemical, uHTS, TR-FRET, eIF4GI fragment | Eukaryotic translation initiation factor 4E (Mus musculus) + Eukaryotic translation … | TR-FRET eIF4E-eIF4GI(517-606) binding, 2 h | inhibition, % at 21.7 µM | actives 0.37% (n = 220,000) | AID 782, 2007;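 active means inhibition above about 30%, limit read from the data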
MLLE-PAM2 inh = inhibitors of PABP1 MLLE–PAM2 peptide binding, primary screen, biochemical, fluorescence polarization, FITC-PAM2, GST-MLLE | Polyadenylate-binding protein 1 (Homo sapiens), P11940 | inhibition, % at 20 µM | actives 0.36% (n = 360,000) | AID 588489, 2011; in the data active means inhibition above about 35%, passing the limit was not always enough
eIF4H FP inh = human eIF4H binding inhibitors, primary screen, translation initiation inhibitor project, biochemical, uHTS, fluorescence polarization; Eukaryotic translation initiation factor 4H (Homo sapiens), Q15056; eIF4H fluorescence polarization binding assay; inhibition, % at 35 µM; actives 0.94% (n = 290,000); AID 2012, 2009;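 further: calls also rest on retests at 20 µM and on dose response follow-up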
PABP FP inh = PABP poly(A) RNA binding inhibitors, primary screen, biochemical, fluorescence polarization, uHTS; calls only at 35 µM; actives 1% (n = 290,000); AID 2014, 2009; Polyadenylate-binding protein 1 (Homo sapiens), P11940;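 further: calls also rest on retests at 20 µM and on dose response follow-up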
Each line names hits and unclear results; the compound was inactive in the other large screens; [ ] = remark or other dose. Rows were chosen to be rich in hits. Some 1.9% of all compounds tested hit in one or more screens of this group. Unless noted, how the calls were made is not given here.

CC(C)C(=O)NC(=S)Nc1c(Cl)ccc2nsnc12	eIF4H FP inh 79, PABP FP inh active
CCOC(=O)C1CCN(C(=O)Nc2cc(Cl)cc(Cl)c2)CC1	none
Oc1ccc2ccccc2c1C1Nc2cccc3cccc(c23)N1	eIF4H FP inh 76.6, PABP FP inh active
CN(Cc1c(O)ccc2c1oc(=O)c1ccccc12)C1CCCCC1	14-3-3 Bad PPI 87
C/C=C\C(=O)Nc1cccc(C2=NOC3(C2)C[C@@H](C(N)=O)N(C(=O)C2(C)CC2)C3)c1 (some centres undefined)	none
Cn1cc(/C=N/NC(=O)c2ccc(C#N)cc2F)c2ccccc21	PABP FP inh active
O=C(Nc1cccc(Cl)c1N1CCCCC1)c1ccc(N2CCOCC2)c([N+](=O)[O-])c1	eIF4H FP inh active, PABP FP inh active
O=C(CSc1nc(O)c(Cc2ccccc2)c(=O)[nH]1)Nc1nnc(SCc2ccccc2)s1	MLLE-PAM2 inh 36.9
Cc1cccc(NC(=O)CN(C)C(C)C(=O)Nc2ccc(S(=O)(=O)N3CCCC3)cc2)c1C (centres undefined)	none (no result: 14-3-3 Bad PPI, eIF4E-4G inh, eIF4H FP inh, PABP FP inh)
CC(C)C1C(=O)N(Cc2cn(CC3CCCCC3)nn2)CCS(=O)(=O)N1Cc1ccc(-c2cccc(CO)c2)cc1 (centres undefined)	none (no result: 14-3-3 Bad PPI, eIF4E-4G inh, eIF4H FP inh, PABP FP inh)
CCC(=O)Nc1cccc(C2=NOC3(C2)C[C@@H](C(N)=O)N(C(=O)COc2ccc(Cl)cc2)C3)c1 (some centres undefined)	none
COCCN(C(=O)Cc1cccs1)c1nnc(-c2cccnc2)s1	none
Cc1cccc(/C=N/NC(=O)Cn2nc(C)cc2C)n1	eIF4H FP inh 102, PABP FP inh active
COc1ccc(Cl)cc1NS(=O)(=O)c1cccc(C(=O)NCCCN2CCOCC2)c1	none (no result: 14-3-3 Bad PPI, eIF4E-4G inh, eIF4H FP inh, PABP FP inh)
Cc1nc(NC(=O)c2ccccc2)sc1-c1csc(Nc2ccc(C(=O)O)cc2)n1	14-3-3 Bad PPI 75, eIF4E-4G inh 35
CCOc1cc(C2C3=C(CCCC3=O)NC3=C2C(=O)CCC3)ccc1OCCO	MLLE-PAM2 inh 41
CCCCOc1ccc(C(=S)N2CCC(C(N)=O)CC2)cc1	none
C=CCOC(=O)C(C#N)c1nc2ccccc2nc1N1CCN(Cc2ccccc2)CC1 (centres undefined)	eIF4H FP inh 57, PABP FP inh active
CC(C)CN(C(=O)COC(=O)c1ccc2c(c1)NC(=O)CS2)C1CCS(=O)(=O)C1 (centres undefined)	MLLE-PAM2 inh 55
O=C(Nc1cc2nn(-c3ccccc3)nc2cc1Cl)c1ccco1	eIF4H FP inh 28, PABP FP inh active
Nc1nnc2cc(Br)ccc2n1	MLLE-PAM2 inh 75 (no result: 14-3-3 Bad PPI, eIF4E-4G inh, eIF4H FP inh, PABP FP inh)
COc1ccc(C(=O)OCC(=O)c2ccc(C3CCCCC3)cc2)cc1	none
COc1ccc(-c2nnc(-c3cc4c(ccc5ccccc54)oc3=O)o2)cc1	14-3-3 Bad PPI 72
COC(=O)N/N=C/c1cccs1	none
COc1ccccc1N=c1scc(-c2ccc3c(c2)NC(=O)CO3)n1CC1CCCO1 (centres undefined)	none
O=[N+]([O-])c1ccc(/C=C/C2=NN(c3ccccc3)C(c3ccco3)C2)cc1 (centres undefined)	none
Cc1cc(C)n(Cc2ccc(NC(=O)c3c([N+](=O)[O-])c(C)nn3C)cc2)n1	none
COc1ccccc1-c1noc2c1C(=O)N(C(=O)OC(C)(C)C)CC2	none (no result: 14-3-3 Bad PPI, eIF4E-4G inh, eIF4H FP inh, PABP FP inh)
O=C(Nc1ccc([N+](=O)[O-])cc1Cl)c1cc(Cl)ccc1O	none (no result: 14-3-3 Bad PPI, eIF4E-4G inh, eIF4H FP inh, PABP FP inh)
Nc1ncnc2c(C3OC(CO)C(O)C3O)c[nH]c12 (centres undefined)	none (no result: 14-3-3 Bad PPI, eIF4E-4G inh, eIF4H FP inh, PABP FP inh)
Cc1cc(C(=O)CSc2nnc(-c3ccc(F)cc3)o2)c(C)n1CC1CCCO1 (centres undefined)	none
COc1ccc(CNC(=O)CN(Cc2ccc(Cl)cc2)C(=O)c2csnn2)cc1	MLLE-PAM2 inh 36 (no result: 14-3-3 Bad PPI, eIF4E-4G inh)
N#Cc1ccsc1NC(=O)COC(=O)CCCSc1nc2ccccc2s1	eIF4H FP inh 101.7, PABP FP inh active
N#Cc1ccc(C(=O)N/N=C/c2cn(CC(=O)O)c3ccccc23)c(F)c1	none
COc1cc(/C=C2\SC(=O)N(CC(=O)Nc3ccc(C)cc3)C2=O)cc(Cl)c1OCC(=O)O	eIF4H FP inh 89 (no result: 14-3-3 Bad PPI, eIF4E-4G inh)
O=C(O)c1ccc(COc2ccccc2/C=C2/NC(=O)N(c3cccc(Cl)c3)C2=O)cc1	eIF4H FP inh 54.3, PABP FP inh active
CS(=O)(=O)Nc1ccccc1C(=O)Nc1cccc(Cl)c1	14-3-3 Bad PPI 77
N#CCCn1cc(/C=N/O)c(-c2ccccc2)n1	none
CCn1ccnc1CN(C)Cc1c(C(=O)N2C[C@@H](C)O[C@@H](C)C2)nc2ccc(Cl)cn12	none (no result: 14-3-3 Bad PPI, eIF4E-4G inh)
CCOC(=O)C[n+]1c(C)sc2ccc(OC)cc21	14-3-3 Bad PPI 80
COc1cc(C2/C(=C(/O)c3ccccc3)C(=O)C(=O)N2c2ccccn2)ccc1O (centres undefined)	eIF4E-4G inh 81.8
CC(=O)Nc1ccnc(-c2cccnc2)n1	eIF4E-4G inh 86.1
O=C(Nc1nc(=O)c2ccccc2s1)c1ccc(F)cc1	MLLE-PAM2 inh 38.2
Nc1ncnc(N2CCOCC2)c1N	eIF4H FP inh 87, PABP FP inh active
Cc1ccccc1C(=O)Nc1cccc(C(=O)N/N=C/c2cc(Cl)cc([N+](=O)[O-])c2O)c1	eIF4E-4G inh 36
Nc1ccc(O)cc1C(=O)OCC(=O)C12CC3CC(CC(C3)C1)C2	eIF4H FP inh 68.2, PABP FP inh active (no result: 14-3-3 Bad PPI, eIF4E-4G inh)
Cc1cccc(C)c1NC(=O)CNC(=O)c1ccncc1	none (no result: 14-3-3 Bad PPI, eIF4E-4G inh)
Cc1ccc(S(=O)(=O)N2CCCCC2)cc1C(=O)NCc1ccccn1	none (no result: 14-3-3 Bad PPI, eIF4E-4G inh)
CCOC(=O)c1sc(=S)n(-c2ccc(F)c(F)c2)c1N	none
N#CCSc1ncnc2sc3c(c12)CCC3	none
CC(=O)Nc1ccc(-n2nnnc2SCC(=O)Nc2cccc(NC(=O)c3ccco3)c2)cc1	none
COc1cccc(C(=O)Nc2nnc(-c3ccc(F)cc3)o2)c1	eIF4E-4G inh 95
Cc1nc2c(Br)cc(Br)cc2c(=O)n1-c1ccccc1NC1OCC(O)C(O)C1O (centres undefined)	none (no result: 14-3-3 Bad PPI, eIF4E-4G inh, eIF4H FP inh, PABP FP inh)
O=C(NCc1ccon1)C1CCC(=O)N(CCc2ccc(Cl)cc2)C1 (centres undefined)	none (no result: 14-3-3 Bad PPI, eIF4E-4G inh)
COc1cc(NC(=O)COc2ccccc2[N+](=O)[O-])ccc1NC(=O)c1cccs1	14-3-3 Bad PPI 74
O=C(COC(=O)CCc1c[nH]c(=O)[nH]1)Nc1ccccc1	MLLE-PAM2 inh 53.1
COc1ccc(Br)cc1C1Nc2cccc3cccc(c23)N1	eIF4H FP inh 101.9, PABP FP inh active (no result: 14-3-3 Bad PPI, eIF4E-4G inh)
Cc1ccc(NC(=O)CN2C(=O)S/C(=C\c3ccc(OCC(=O)O)c(Br)c3)C2=O)cc1	none (no result: 14-3-3 Bad PPI, eIF4E-4G inh)
N[C@@H](Cc1ccc(O)cc1)c1nnc([C@H](CO)NC(=O)C2CCNCC2)o1	none
O=C(CSc1nnc(C2CC2)n1Cc1ccco1)NCC(F)(F)F	none
